From PubChem BioAssay (EPA / NIEHS)
The source holds several records for some structures; these can differ, active in one and inactive in another. Calls of active or inactive are those of the source. Rule for the calls: active = hit-call score of the fitted dose curve at least 0.9, where 1 is the maximum; inactive = score below 0.9.

What was measured:
[1] = APR_HepG2_MicrotubuleCSK_1hr: Apredica 1-hour HepG2 Assay for Microtubule CSK Stabilty (AID 2282669); conditions: HepG2 microtubule cytoskeleton imaging, actives raise or lower the signal
How it was run: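 HepG2 cells exposed 1 h to 0.39–200 uM compound (0.5% DMSO, duplicates), then formaldehyde-fixed, permeabilized and immunostained for alpha-tubulin with Hoechst nuclei. Imaged by ArrayScan high-content analysis; bidirectional fit versus DMSO.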

[2] = APR_HepG2_p53Act_1hr: Apredica 1-hour HepG2 Assay for p53 Activation (AID 2282671); conditions: high-content imaging, actives raise or lower the signal
How it was run: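 HepG2 cells treated 1 h with compound at 0.39–200 uM (10 concentrations, duplicate) in 0.5% DMSO. Formaldehyde-fixed, permeabilised cells immunostained for p53 with Hoechst 33342; high-content imaging, bidirectional fit versus DMSO.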

[3] = APR_HepG2_MitoticArrest_1hr: Apredica 1-hour HepG2 Assay for Mitotic Arrest (AID 2282672); conditions: high-content imaging, actives raise or lower the signal
How it was run: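 HepG2 cells exposed 1 hr to compounds at 0.39–200 uM (0.5% v/v DMSO final), then fixed in 3.7% formaldehyde and immunostained for phospho-histone H3 with Hoechst 33342. Mitotic arrest scored by automated fluorescence imaging, fitted bidirectionally versus DMSO.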

[4] = APR_HepG2_P-H2AX_1hr: Apredica 1-hour HepG2 Assay for H2AX Phosphorylation (AID 2282673); conditions: high-content imaging, actives raise or lower the signal
How it was run: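 HepG2 dosed 1 hr at 0.39-200 uM (0.5% DMSO final), duplicate. Fixed in 3.7% formaldehyde, Triton permeabilized, immunostained for phospho-histone H2A.x (1:200) with Hoechst 33342; ArrayScan 20x imaging, bidirectional fit vs DMSO.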

[5] = APR_HepG2_MitoMembPot_1hr: Apredica 1-hour HepG2 Assay for Mitochondrial Membrane Potential (AID 2282675); conditions: imaging, actives raise or lower the signal
How it was run: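 HepG2 cells dosed 1 hour with 0.39–200 uM compound in duplicate, 0.5% DMSO final. MitoTracker Red CMXRos (250 nM, 30 min) loaded before formaldehyde fixation; fluorescence quantified by high-content imaging, bidirectional fitting versus DMSO.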

[6] = APR_HepG2_CellCycleArrest_24hr: Apredica 24-hour HepG2 Assay for Cell Cycle Arrest (AID 2282905); conditions: imaging, actives raise or lower the signal;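 note: cell cycle arrest scored as ratio of 2N to 4N nuclear DNA content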
How it was run: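 HepG2 cells were exposed to compounds at 0.39–200 uM (ten concentrations, duplicate) in 0.5% v/v DMSO for 24 hr. After formaldehyde fixation and Triton permeabilization, Hoechst 33342-stained nuclei were imaged at 20x; DNA content was quantified, with bidirectional fitting against DMSO.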

[7] = APR_HepG2_StressKinase_1hr: Apredica 1-hour HepG2 Assay for Stress Kinase (AID 2282906); conditions: HepG2 stress kinase (phospho-c-Jun) imaging, actives raise or lower the signal
How it was run: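 HepG2 cells dosed 0.39-200 uM (0.5% DMSO) for 1 h, then formaldehyde-fixed. Stress kinase read by phospho-c-Jun immunofluorescence using high-content imaging; bidirectional fit vs DMSO.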

[8] = APR_HepG2_NuclearSize_24hr: Apredica 24-hour HepG2 Assay for Nuclear Size (AID 2282907); conditions: high-content imaging, actives raise or lower the signal
How it was run: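 HepG2 human liver cells were exposed for 24 hr to compounds at 0.39–200 uM (ten concentrations, duplicate) in 0.5% v/v DMSO. They were then formaldehyde-fixed, Triton-permeabilized and Hoechst 33342-stained, and nuclear diameter was imaged at 20x. Bidirectional fits were made against DMSO.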

[9] = APR_HepG2_CellLoss_24hr: Apredica 24-hour HepG2 Assay for Cell Loss (AID 2282908); conditions: high-content imaging;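 for AC50: fit in both directions so a hit may be cell loss or gain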
How it was run: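 Compounds were tested at 0.39–200 uM in duplicate with 0.5% v/v DMSO final. Cells were then fixed in 3.7% formaldehyde, Hoechst 33342 nuclei were imaged at 20x by HCS, and cell number was fitted bidirectionally against DMSO.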

[10] = APR_HepG2_MicrotubuleCSK_24hr: Apredica 24-hour HepG2 Assay for Microtubule CSK Stabilty (AID 2282909); conditions: HepG2 microtubule cytoskeleton imaging, actives raise or lower the signal
How it was run: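 HepG2 cells exposed 24 h to compounds at 0.39–200 uM (duplicate, 0.5% v/v DMSO final), then fixed, permeabilized and immunostained for alpha-tubulin with Hoechst 33342. Cytoskeleton imaged at 20x; bidirectional fit versus DMSO baseline.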

[11] = APR_HepG2_MitoticArrest_24hr: Apredica 24-hour HepG2 Assay for Mitotic Arrest (AID 2282910); conditions: high-content imaging, actives raise or lower the signal
How it was run: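 HepG2 cells, 24 h exposure at 0.39-200 uM (10 concentrations, duplicate, 0.5% DMSO). Fixed, stained for phospho-histone H3 with Hoechst; imaged by high-content microscopy, bidirectional fit versus DMSO.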

[12] = APR_HepG2_MitoMembPot_24hr: Apredica 24-hour HepG2 Assay for Mitochondrial Membrane Potential (AID 2282911); conditions: imaging, actives raise or lower the signal
How it was run: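 Mitochondrial membrane potential imaged via MitoTracker Red CMXRos (250 nM, 30 min pre-fixation) in fixed HepG2 cells with Hoechst nuclear identification. Ten concentrations 0.39–200 uM, 24 h treatment, 0.5% DMSO; CCCP as positive control.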

[13] = APR_HepG2_MitoMass_24hr: Apredica 24-hour HepG2 Assay for Mitochondrial Mass (AID 2282912); conditions: high-content imaging, actives raise or lower the signal
How it was run: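 Human HepG2 liver cells were exposed for 24 hr to compounds at 0.39–200 uM (duplicates, 0.5% v/v DMSO final). They were stained live with 250 nM MitoTracker Red CMXRos for 30 min, fixed in 3.7% formaldehyde, and imaged by HCS fluorescence; signals were fitted bidirectionally against DMSO.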

[14] = APR_HepG2_p53Act_24hr: Apredica 24-hour HepG2 Assay for p53 Activation (AID 2282913); conditions: high-content imaging, actives raise or lower the signal;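 note: p53 protein immunofluorescence averaged per cell in HepG2 with Hoechst nuclei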
How it was run: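 Fluorescence imaging of formaldehyde-fixed HepG2 cells labelled for p53 and with Hoechst, 24 h after dosing (0.39–200 uM, duplicate wells, 0.5% v/v DMSO). Signal fitted in both directions relative to DMSO.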

[15] = APR_HepG2_CellCycleArrest_72hr: Apredica 72-hour HepG2 Assay for Cell Cycle Arrest (AID 2282914); conditions: high-content imaging, actives raise or lower the signal
How it was run: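 Read-out: nuclear DNA content from Hoechst 33342 high-content imaging (20x, six fields/well) after 3.7% formaldehyde fixation, fitted bidirectionally against DMSO. Treatment was 72 h in HepG2, ten concentrations 0.39–200 uM, duplicate, 0.5% DMSO.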

[16] = APR_HepG2_CellLoss_72hr: Apredica 72-hour HepG2 Assay for Cell Loss (AID 2282915); conditions: high-content imaging
How it was run: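 HepG2 cells exposed 72 h to compound at 0.39–200 uM (10 concentrations, duplicate) in 0.5% DMSO. Fixed with 3.7% formaldehyde and Hoechst 33342-stained. Imaged at 20x; nuclear count gives cell number, fitted bidirectionally versus DMSO.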

[17] = APR_HepG2_MitoMass_1hr: Apredica 1-hour HepG2 Assay for Mitochondrial Mass (AID 2282674); conditions: high-content imaging, actives raise or lower the signal
How it was run: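 HepG2 cells dosed 1 hr with 0.39-200 uM compound (0.5% DMSO), duplicate wells. Mitochondria stained with 250 nM MitoTracker Red CMXRos for 30 min before formaldehyde fixation, imaged at 20x by ArrayScan; bidirectional fit versus DMSO.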

## CCc1ccc(C(=O)NN(C(=O)c2cc(C)cc(C)c2)C(C)(C)C)cc1
[1]
  outcome: inactive
[2]
  outcome: inactive
[3]
  outcome: inactive
[4]
  outcome: inactive
[5]
  outcome: inactive
[6]
  outcome: inactive
[7]
  outcome: inactive
[8]
  outcome: inactive
[9]
  outcome: inactive
[10]
  outcome: inactive
[11]
  outcome: inactive
[12]
  outcome: inactive
[13]
  outcome: inactive
[14]
  outcome: inactive
[15]
  outcome: inactive
[16]
  AC50: 43.6 µM (active)

## CCOC1Oc2ccc(OS(C)(=O)=O)cc2C1(C)C (stereo unspecified)
[1]
  outcome: inactive
[3]
  outcome: inactive
[4]
  outcome: inactive
[5]
  outcome: inactive
[6]
  outcome: inactive
[7]
  outcome: inactive
[8]
  outcome: inactive
[9]
  outcome: inactive
[10]
  outcome: inactive
[11]
  outcome: inactive
[12]
  outcome: inactive
[13]
  outcome: inactive
[15]
  outcome: inactive
[16]
  AC50: 46.1 µM (active)

## CN1CSC(=S)N(C)C1
[1]
  outcome: inactive
[2]
  outcome: inactive
[3]
  outcome: inactive
[4]
  outcome: inactive
[17]
  outcome: inactive
[5]
  outcome: inactive
[6]
  outcome: inactive
[7]
  AC50: 40.9 µM (active)
[8]
  outcome: inactive
[9]
  AC50: 16.8 µM (active)
[10]
  outcome: inactive
[11]
  AC50: 27 µM (active)
[12]
  outcome: inactive
[13]
  outcome: inactive
[14]
  outcome: inactive
[15]
  AC50: 6.04 µM (active)
[16]
  AC50: 21.9 µM (active)

## O=C(O)C(F)(F)C(F)(F)C(F)(F)C(F)(F)C(F)(F)C(F)(F)C(F)(F)F
[1]
  outcome: inactive
[2]
  outcome: inactive
[3]
  outcome: inactive
[4]
  outcome: inactive
[17]
  outcome: inactive
[5]
  outcome: inactive
[6]
  outcome: inactive
[7]
  outcome: inactive
[8]
  outcome: inactive
[9]
  outcome: inactive
[10]
  outcome: inactive
[11]
  outcome: inactive
[12]
  outcome: inactive
[13]
  outcome: inactive
[14]
  outcome: inactive
[15]
  outcome: inactive
[16]
  AC50: 108 µM (active)
  outcome: inactive

## CC(C)OC(=O)Nc1cccc(Cl)c1
[1]
  outcome: inactive
[2]
  outcome: inactive
[3]
  outcome: inactive
[4]
  outcome: inactive
[5]
  outcome: inactive
[6]
  outcome: inactive
[7]
  outcome: inactive
[8]
  outcome: inactive
[9]
  outcome: inactive
[10]
  outcome: inactive
[11]
  outcome: inactive
[12]
  outcome: inactive
[13]
  outcome: inactive
[14]
  outcome: inactive
[15]
  outcome: inactive
[16]
  outcome: inactive

## CCS(=O)(=O)c1cccnc1S(=O)(=O)NC(=O)Nc1nc(OC)cc(OC)n1
[1]
  outcome: inactive
[2]
  outcome: inactive
[3]
  outcome: inactive
[4]
  outcome: inactive
[5]
  outcome: inactive
[6]
  outcome: inactive
[7]
  outcome: inactive
[8]
  outcome: inactive
[9]
  outcome: inactive
[10]
  outcome: inactive
[11]
  outcome: inactive
[12]
  outcome: inactive
[13]
  outcome: inactive
[14]
  outcome: inactive
[15]
  outcome: inactive
[16]
  outcome: inactive

## CNC(=O)/C=C(\C)OP(=O)(OC)OC
[1]
  outcome: inactive
[3]
  outcome: inactive
[4]
  outcome: inactive
[5]
  outcome: inactive
[6]
  outcome: inactive
[7]
  outcome: inactive
[8]
  outcome: inactive
[9]
  outcome: inactive
[10]
  outcome: inactive
[11]
  outcome: inactive
[12]
  outcome: inactive
[13]
  outcome: inactive
[15]
  outcome: inactive
[16]
  outcome: inactive
